From PubChem BioAssay (NCATS)
Inconclusive results are not listed. Where a call stands in place of a potency, no number is given. Activity calls are given as the source filed them. Calls follow the shape of the dose curve; as a rule, active = well fitted cell-killing curve with a large enough effect; inconclusive = small, poorly fitted or top-dose-only effect, or effect the other way; inactive = flat fitted curve, though single readings scatter.

Assay: UWB1.289-WTBRCA1 Cancer Cell Toxicity qHTS against the NCATS CANVASS Library (AID 1347354)
Conditions: UWB1.289-WTBRCA1 viability, CellTiter-Glo luminescence, 72 h; series mostly up to 38.3 µM
Excerpt: Natural products and their derivatives continue to be wellsprings of nascent therapeutic potential. However, many laboratories have limited resources for biological evaluation, leaving their previously isolated or synthesized compounds largely or completely untested. To address this issue, the Canvass library of natural products was assembled (https://tripod.nih.gov/canvass), in collaboration with academic and industry researchers, for quantitative high-throughput screening (qHTS) across a diverse set of cell-based and biochemical assays. The pure (>85% purity by liquid chromatography/mass spectrometry [LC/MS]) Canvass library of 346 natural products were submitted by 45 academic laboratories and companies around the world. We collected pure natural products to circumvent deconvolution and structure elucidation due to time and resource limitations. The library was formatted into 1536-well plates and evaluated in 50 qHTS (in an 11-pnt concentration series) bioassays with broad scope of disease-relevant mechanisms. The resulting data set from 50 different assays was then systematically analyzed to identify overall trends and specific natural products with interesting biological activities. Reported herein are the results of each individual qHTS and their corresponding assay protocol. National Center for Advancing Translational Sciences (NCATS), Rockville, MD National Institute of Health (NIH), Bethesda, Maryland
Cancer Cell Toxicity COV-362, OV-KATE, OV-SAHO, UWB1.289, UWB1.289-WTBRCA1, HEK-293, HPAF-II, Panc-1005, SW1088, and U-118MG-screen protocol. 1. In a 1536 well, white solid bottom tissue culture plates (Corning 7494), corresponding cells (COV-362, OV-KATE, OV-SAHO, UWB1.289, UWB1.289-WTBRCA1, HEK-293, HPAF-II, Panc-1005, SW1088, or U-118MG) were dispensed in each well at a final concentration of 1000 cells / well (6uL volume) using the Multidrop Combi (Thermo Fisher Scientific) dispenser. 2. The plates were incubated for 4 hours at 37 degrees C/5% CO2/95% Rh. 3. Compounds were pin transferred (~23nL volume) via Wako Pin-tool (Wako Automation, Richmond VA) equipped with a 1536 pin head. The assay plates were treated with compounds in an 11-pnt concentration series with a final concentration range of […] to 85uM. 4. Bortezomib was used as a single dose control (0.5mM column 4, rows 1 - 32) at a final concentration of 1.9uM and as a 16pnt titration (1mM; 1:2 dilution; 16-points; n = 2; column 3, rows 1 - 32) with final concentration range of 0.1nM - 3.8uM. 5. The assay plates were incubated for 72 hours at 37 degrees C/5% CO2/95% Rh. 6. 3uL CellTiter-Glo detection reagent was then added to the plates (columns 2 - 48, rows 1 - 32) and incubated at room temperature for additional 15min. 7. Luminescence signal was acquired via the ViewLux plate reader (PerkinElmer) using a clear filter, 2 second exposure and 2x binning settings.
Potency is read from the fitted curve at half-maximal effect.

Question: For `CC[C@@H]1CN2CC[C@@]3(O)C(=Nc4cccc(OC)c43)[C@@H]2C[C@@H]1/C(=C\OC)C(=O)OC`, which Potency is on record?
Answer: inactive

Question: For `COC(=O)C1=C2Nc3ccccc3[C@@]23CCN2CC(C(C)=O)C1C[C@H]23` (stereo partly specified), which Potency is on record?
Answer: inactive

Question: With `CCC[C@H]1CC[C@H]2[C@H](C)CCC[C@H]2N1` as the compound, how does the Potency read?
Answer: inactive

Question: Which Potency does the source give for `C/C=C1/CN2CC[C@]34C(=Nc5ccccc53)[C@@H]2C[C@@H]1[C@H]4C(=O)OC` here?
Answer: inactive

Question: With `C=C1[C@@H](C)[C@H]2[C@H](Cc3ccccc3)NC(=O)[C@]23OC(=O)/C=C/[C@H](O)CCC[C@@H](C)C/C=C/[C@H]3[C@@H]1O` as the compound, how does the Potency read?
Answer: 13.3 µM (active)

Question: Which Potency does the source give for `CCCC[C@@H]1CC[C@H]2CCCC(CCC)N12` (stereo partly specified) here?
Answer: inactive

Question: For `COc1ccc2c3c([nH]c2c1)C(C)=NCC3`, which Potency is on record?
Answer: inactive

Question: For `CCC(=O)CCCCC[C@@H]1NC(=O)[C@H]2CCCCN2C(=O)[C@H]([C@@H](C)CC)NC(=O)[C@H](Cc2cn(OC)c3ccccc23)NC1=O`, which Potency is on record?
Answer: 6.66 µM (active)

Question: For `CCN1C[C@]2(C)CC[C@@H](O)[C@]34C1[C@H](C[C@H]23)C12CCC(CC14)[C@](O)(CO)[C@H]2O` (stereo partly specified), which Potency is on record?
Answer: inactive

Question: Which Potency does the source give for `CO[C@@H](/C=C/CC/C=C/C(=O)O)[C@@H](O)[C@H](C)/C=C(\C)[C@@H](O)[C@H](C)C(=O)CCCC1CC(=O)NC(=O)C1` here?
Answer: inactive

Question: For `CO[C@@H](/C=C/CC/C=C/C(=O)O)[C@@H](O)[C@H](C)[C@@H](O)/C(C)=C/[C@H](C)C(=O)CCCC1CC(=O)NC(=O)C1`, which Potency is on record?
Answer: inactive

Question: For `CNCCc1ccc(O)cc1`, which Potency is on record?
Answer: inactive

Question: For `COc1ccc2c(c1)[nH]c1c(C)nccc12`, which Potency is on record?
Answer: inactive

Question: With `C[C@@H]1CC[C@@H](c2ccoc2)N2C[C@@]3(CC[C@@H]12)CS[C@@]1(CC[C@H]2[C@H](C)CC[C@@H](c4ccoc4)N2[C@@H]1O)C3` as the compound, how does the Potency read?
Answer: 8.38 µM (active)

Question: For `CC(=O)N[C@H]1CCN2CCC[C@H]12`, which Potency is on record?
Answer: inactive

Question: For `CNCCc1c[nH]c2ccccc12`, which Potency is on record?
Answer: inactive

Question: For `COc1ccc(C23Oc4cc(OC)cc(OC)c4[C@](O)([C@H](c4ccccc4)C2C(=O)NCCCCNC(=O)c2ccccc2)[C@@H]3O)cc1` (stereo partly specified), which Potency is on record?
Answer: inactive

Question: Which Potency does the source give for `CC1=CC2CC[C@@H]3[C@@H](C)C[C@H](C)[C@@H](C1)N23` (stereo partly specified) here?
Answer: inactive

Question: Which Potency does the source give for `O=C(c1ccccc1O)c1[nH]c(Cl)c(Cl)c1-n1c(C(=O)c2ccccc2O)cc(Cl)c1Cl` here?
Answer: 13.3 µM (active)

Question: For `CC1=CC(=O)C2=C(C)C[C@H](O)[C@@H]3[C@H](OC(=O)[C@@H]3C)[C@@H]12`, which Potency is on record?
Answer: inactive

Question: For `CCN1C[C@]2(C)CC[C@H](O)[C@]34C1C(C[C@H]23)[C@@]12CC[C@H](CC14)[C@](O)(COC(=O)c1ccc(OC)c(OC)c1)[C@H]2O` (stereo partly specified), which Potency is on record?
Answer: inactive

Question: Which Potency does the source give for `CC=C1CN(C=O)[C@H]2C[C@@H]1[C@@H](C(=O)OC)[C@@]13CCOC21Nc1ccccc13` (stereo partly specified) here?
Answer: inactive

Question: With `NCCc1ccccc1` as the compound, how does the Potency read?
Answer: inactive

Question: For `CCCCC[C@@H]1OC(=O)[C@@H](C)N(C)C(=O)[C@H](CCCCC)OC(=O)C(C)N(C)C(=O)[C@H](CCCCC)OC(=O)[C@@H](C)N(C)C(=O)[C@H](CCCCC)OC(=O)C(C)N(C)C1=O` (stereo partly specified), which Potency is on record?
Answer: 16.7 µM (active)

Question: For `C[C@]12CC(O)C3[C@@H](CCC4C[C@@H](O)CC[C@@]43CO)[C@@]1(O)CCC2C1=CC(=O)OC1` (stereo partly specified), which Potency is on record?
Answer: inactive

Question: With `CN1C(=O)[C@]23CC4C(C)(C)[C@@]5(C[C@@]41CN2CC[C@@]3(C)O)C(=O)Nc1c5ccc2c1OC=CC(C)(C)O2` (stereo partly specified) as the compound, how does the Potency read?
Answer: inactive

Question: For `c1ccc2c3c([nH]c2c1)CNCC3`, which Potency is on record?
Answer: inactive

Question: Which Potency does the source give for `CC[N@@+]1([O-])C[C@]2(C)CC[C@@H](O)[C@@]34C5C[C@H]6CC[C@@]5(C(C[C@H]23)C41)[C@H](O)[C@@]6(O)CO` (stereo partly specified) here?
Answer: inactive

Question: Which Potency does the source give for `CN(C)Cc1c[nH]c2ccccc12` here?
Answer: inactive

Question: Which Potency does the source give for `CO[C@H](c1ccccc1)[C@H]1NC(=O)C(C)NC(=O)C(C[C@@H](C)CO)N(C)C(=O)[C@@H](C(O)c2cn(C(C)(C)C3CO3)c3ccccc23)NC(=O)C(C(C)C=C(C)C)NC(=O)C(CC(C)C)N(C)C(=O)C(C(C)C)NC1=O` (stereo partly specified) here?
Answer: inactive

Question: Which Potency does the source give for `CNCCc1ccccc1` here?
Answer: inactive
